Records with an inconclusive call do not appear. Calls of active or inactive are those of the source.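 How the source made its calls, unless noted: active means Her2 level under about 52% in both replicate screens, with viability over 70% of control (limit read from the data); inconclusive means Her2 under the limit in one screen only, or viability under 70%; inactive means Her2 level above the set limit.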
Tests used:
[1] = Her2 expression decrease, cell viability multiplex – SKBR3 breast tumor cells, AlphaScreen, ATP viability, primary screen (AID 461); settings: SKBR3 Her2 protein level, 18-24 h, measured here: SKBR3 viability, ATP luminescence, at 10 µM;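 on Her2 level: lower value means less Her2 protein in the cells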;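 on viability: percent of carrier control wells set as 100% viability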
[2] = biological target: Receptor tyrosine-protein kinase erbB-2 (Homo sapiens) (UniProt P04626); experiment: as above; settings: 18-24 h, at 10 µM, stronger effect = lower value
Sequence of Receptor tyrosine-protein kinase erbB-2 (Homo sapiens) (P04626 whole entry, looked up): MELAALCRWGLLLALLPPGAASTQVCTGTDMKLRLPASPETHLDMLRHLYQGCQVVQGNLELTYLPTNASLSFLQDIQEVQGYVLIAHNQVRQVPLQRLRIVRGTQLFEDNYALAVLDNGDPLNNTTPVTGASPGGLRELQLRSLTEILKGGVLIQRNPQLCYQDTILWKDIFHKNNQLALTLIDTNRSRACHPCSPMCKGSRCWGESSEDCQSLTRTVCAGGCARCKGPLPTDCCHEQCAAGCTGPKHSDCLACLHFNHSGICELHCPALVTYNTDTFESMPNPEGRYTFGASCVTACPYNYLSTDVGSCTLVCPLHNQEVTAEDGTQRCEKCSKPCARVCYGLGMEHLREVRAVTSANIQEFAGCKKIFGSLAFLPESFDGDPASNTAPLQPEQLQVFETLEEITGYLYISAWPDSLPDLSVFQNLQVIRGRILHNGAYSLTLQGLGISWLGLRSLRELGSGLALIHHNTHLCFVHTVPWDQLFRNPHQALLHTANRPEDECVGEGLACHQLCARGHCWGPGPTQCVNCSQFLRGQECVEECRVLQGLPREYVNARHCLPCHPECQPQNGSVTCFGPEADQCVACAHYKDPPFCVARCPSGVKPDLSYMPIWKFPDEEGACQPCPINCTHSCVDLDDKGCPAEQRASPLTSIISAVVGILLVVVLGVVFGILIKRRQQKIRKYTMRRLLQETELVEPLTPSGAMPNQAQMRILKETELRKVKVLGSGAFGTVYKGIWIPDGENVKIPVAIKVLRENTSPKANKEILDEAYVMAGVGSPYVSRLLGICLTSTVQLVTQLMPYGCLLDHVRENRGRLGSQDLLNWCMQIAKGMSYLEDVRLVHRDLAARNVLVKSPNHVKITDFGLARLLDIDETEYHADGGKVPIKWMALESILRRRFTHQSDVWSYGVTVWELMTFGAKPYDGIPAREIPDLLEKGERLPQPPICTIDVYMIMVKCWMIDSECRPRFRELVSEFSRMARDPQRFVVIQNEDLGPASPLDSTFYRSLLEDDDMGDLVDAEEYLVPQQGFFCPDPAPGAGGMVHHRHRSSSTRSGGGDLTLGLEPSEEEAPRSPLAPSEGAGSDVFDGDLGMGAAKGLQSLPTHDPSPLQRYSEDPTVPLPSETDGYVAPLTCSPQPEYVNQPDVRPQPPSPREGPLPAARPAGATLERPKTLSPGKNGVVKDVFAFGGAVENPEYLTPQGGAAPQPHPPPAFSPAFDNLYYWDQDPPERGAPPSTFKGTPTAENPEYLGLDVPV

[3] = reduced viability of SK-BR-3 breast cancer cells – cell-based, 24 h, human, pilot screen (AID 572;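 active means viability at or below 10% of carrier control in both of two separate runs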;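 further: compound exposure lasted between 18 and 24 h rather than exactly 24 h; 100% = carrier-treated control wells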); settings: SK-BR-3 viability, CellTiter-Glo luminescence, at 10 µM, stronger effect = lower value
[4] = HUVEC growth inhibition – cell-based, human, primary screen (AID 575;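 active means viability at or below 30% in both replicate assays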;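 further: 100% = median of untreated cell wells with 0.1% DMSO on each plate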); settings: HUVEC proliferation, CellTiter-Glo luminescence, 72 h; at 10 µM; stronger effect = lower value
[5] = H69AR cell proliferation blockers – human, duplicate replicates, primary screen (AID 580;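 active means viability at or under a set limit in both replicates, limit being median viability minus 3 SD, cut at about 48% in these data, passing the limit was not always enough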;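 further: 100% = mean luminescence of untreated wells and 0% = no signal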); settings: H69AR lung tumor cells viability, ATP luminescence, 72 h; at 10 µM; stronger effect = lower value
[6] = MRP1 drug-resistance reversers in H69AR cells – cell-based, doxorubicin co-treatment, pilot screen (AID 601;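 active means viability loss from added drug above about 55%, and viability with drug at most 40%, in both replicates, limit read from the data, passing the limit was not always enough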); settings: CellTiter-Glo, 72 h, at 10 µM; for differential viability (reversal): stronger effect = higher value
[7] = yeast transport mutant growth inhibition pilot in 384-well plates, post-Golgi transport modulator project (AID 636; in the data active means inhibition above about 31%); settings: absorbance 615 nm, about 18 h, stronger effect = higher value
[8] = growth suppression of yeast trafficking mutant, preliminary HTS, modulators of trafficking downstream of Golgi apparatus project, 1536-format plate, OD 615 nm (AID 637; in the data active means inhibition above about 30%); settings: yeast transport mutant growth, absorbance 615 nm, 18 h; stronger effect = higher value
[9] = S. cerevisiae growth inhibition in permissive medium (OD615), pilot counter-assay for S. cerevisiae lifespan shortening project, permissive growth control (AID 705;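 active means growth inhibition above 25% in both replicates, a cutoff set 3 SD above the mean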); settings: OD615, 24 h, at 10 µM, stronger effect = higher value
[10] = S. cerevisiae growth inhibition in restrictive medium, OD615, pilot screen, restrictive growth control, yeast lifespan reduction project (AID 706;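 active means growth inhibition above a set limit, 3 SD over mean compound inhibition, in both replicates, cut at about 43% in these data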;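 further: modified DeaD lifespan yeast strain shifted to restrictive glucose medium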); settings: OD615, 48 h, at 10 µM, stronger effect = higher value
[11] = doxorubicin toxicity protection in MRP-1 cells – H69AR cells, CellTiter-Glo, duplicate, MRP-1 activator project, pilot screen (AID 807;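 active means viability increase at or above a cutoff of the median across tested compounds plus 3 SD, cut at about 8.5% in these data, passing the limit was not always enough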;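 further: compound pretreatment 18-22 h then 72 h combined with doxorubicin; 0% = doxorubicin alone and 100% = vehicle without doxorubicin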); settings: H69AR viability with doxorubicin, CellTiter-Glo luminescence; at 10 µM; stronger effect = higher value
[12] = viability of HCT116 without oncogenic beta-catenin – human colon tumor cells, pilot screen (AID 823;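 active means cell viability at or below a set limit in both duplicate runs, the limit being the all-compound median minus 4 SD, cut at about 23% in these data, passing the limit was not always enough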;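 further: 0% = wells killed by 20 µM Hyamine and 100% = untreated DMSO cell wells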); settings: HCT116 beta-catenin knockout viability, CellTiter-Glo, 60 h; at 10 µM; stronger effect = lower value
[13] = viability of PTEN-null HCT116 cells – cell-based, HCT116 clonal line, CellTiter-Glo, pilot screen (AID 824;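 active means viability at or below 27.92% in each of two runs, the all-compound median minus 4 SD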;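 further: 0% = 20 µM Hyamine control and 100% = vehicle cell control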); settings: HCT116 PTEN-deleted viability, 60 h, at 10 µM, stronger effect = lower value
[14] = RAM pathway blockade in budding yeast – dse1pr::URA3 reporter, 5-FOA selection, pilot screen (AID 869;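 active means inhibition over a set limit, the all-compound mean plus 3 SD, in both replicate runs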;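 further: 0% = DMSO wells with no growth and 100% = 10 µM 1-NA-PP1 with full growth; RAM network block rescues cells from 5-FOA so hits raise OD615 growth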); settings: S. cerevisiae dse1pr::URA3 5-FOA growth, OD615, 2 d; at 10 µM; stronger effect = higher value; strain carries analog-sensitive mutant Cbk1 kinase
[15] = H69AR cells + 2 uM doxorubicin, measured here: viability with 2 uM doxorubicin, stronger effect = lower value
[16] = H69AR cells, compound alone cytotoxicity

Cc1[nH]c2ccccc2c1Cc1nnc(SCC(=O)NCc2ccco2)o1
inactive: Her2 level [2] 93% | viability [3] 93% | viability [4] 97.5% | viability [5] 93.7% | differential viability (reversal) ([6]; H69AR cells + 2 uM doxorubicin) 8% | inhibition [7] 1.6% | inhibition [8] -2.17% | growth inhibition [9] -12.4% | growth inhibition [10] 12.7% | viability increase [11] -3.96% | viability [12] 103% | viability [13] 95.5% | inhibition [14] 2.85%
93%: viability [1]
93.7%: viability [6, 16]
85.7%: viability [6, 15]

Cc1ccc(-n2ncc3c(N4CCN(c5ccc(F)cc5)CC4)ncnc32)c(C)c1
71.4%: viability [6, 16]
inactive: Her2 level [2] 94.5% | viability [3] 87.5% | viability [4] 91.8% | viability [5] 71.4% | differential viability (reversal) ([6]; H69AR cells + 2 uM doxorubicin) 31.8% | inhibition [7] 0.26% | inhibition [8] -3.55%
39.6%: viability [6, 15]
87.5%: viability [1]

Cc1ccccc1-c1nc(CS(=O)(=O)CC(=O)N(C)C2CCCCC2)c(C)o1
92.7%: viability [6, 16]
inactive: Her2 level [2] 104% | viability [3] 108% | viability [4] 90.9% | viability [5] 92.7% | differential viability (reversal) ([6]; H69AR cells + 2 uM doxorubicin) 0.46% | inhibition [7] 0.27% | inhibition [8] -5.08%
108%: viability [1]
92.2%: viability [6, 15]

CCOc1cc(NC(=O)c2ccco2)c(OCC)cc1NC(=O)COc1ccccc1C
active: viability [5] 7.87%
7.87%: viability [6, 16]
67%: viability [1]
12.4%: viability [6, 15]
inactive: Her2 level [2] 77.5% | viability [3] 67% | viability [4] 60.9% | differential viability (reversal) ([6]; H69AR cells + 2 uM doxorubicin) -4.53% | inhibition [7] -5.6% | inhibition [8] -6.19%

COc1ccc(CC(=O)NCc2ccccc2)cc1S(=O)(=O)N1CCOCC1
98.1%: viability [6, 15]
89%: viability [6, 16]
inactive: Her2 level [2] 106% | viability [3] 110% | viability [4] 93.5% | viability [5] 89% | differential viability (reversal) ([6]; H69AR cells + 2 uM doxorubicin) -9.06% | inhibition [7] -2.5% | inhibition [8] 5.82%
110%: viability [1]

Cc1cc(C)c2cc(CN(CC3CCCO3)C(=O)NC3CCCCC3)c(=O)[nH]c2c1 (centres undefined)
75.8%: viability [6, 15]
78.5%: viability [1]
73.4%: viability [6, 16]
inactive: Her2 level [2] 89.5% | viability [3] 78.5% | viability [4] 92% | viability [5] 73.4% | differential viability (reversal) ([6]; H69AR cells + 2 uM doxorubicin) -2.42% | inhibition [7] -0.13% | inhibition [8] 15.8%

COCCNC(=O)c1c(N)n(/N=C/c2cccs2)c2nc3ccccc3nc12
inactive: Her2 level [2] 75.5% | viability [3] 110% | viability [4] 78.2% | viability [5] 74.7% | differential viability (reversal) ([6]; H69AR cells + 2 uM doxorubicin) 0.24% | inhibition [7] 0.66% | inhibition [8] 3.11%
74.4%: viability [6, 15]
74.7%: viability [6, 16]
110%: viability [1]

CCCc1cc(=O)n2[nH]cnc2n1
96.6%: viability [6, 15]
104%: viability [1]
100%: viability [6, 16]
inactive: Her2 level [2] 102% | viability [3] 104% | viability [4] 110% | viability [5] 100% | differential viability (reversal) ([6]; H69AR cells + 2 uM doxorubicin) 3.53% | inhibition [7] -6.22% | inhibition [8] 0.67%

CCOCCn1c(CN2CCN(c3cccc(Cl)c3)CC2)nc2c1c(=O)n(C)c(=O)n2C
inactive: Her2 level [2] 110% | viability [3] 85% | viability [4] 94.5% | viability [5] 80.1% | differential viability (reversal) ([6]; H69AR cells + 2 uM doxorubicin) 41.5% | inhibition [7] -3.07% | inhibition [8] -6.17%
85%: viability [1]
38.6%: viability [6, 15]
80.1%: viability [6, 16]

O=C(NCc1nnc(SCC(=O)N2CCC(Cc3ccccc3)CC2)o1)c1ccccc1F
inactive: Her2 level [2] 96.5% | viability [3] 85% | viability [4] 74.5% | viability [5] 98.8% | differential viability (reversal) ([6]; H69AR cells + 2 uM doxorubicin) 3.91% | inhibition [7] 1.6% | inhibition [8] 3.11% | growth inhibition [9] 5.21% | growth inhibition [10] 17.2% | viability increase [11] -0.76% | viability [12] 90.2% | viability [13] 92.2% | inhibition [14] 1.69%
94.8%: viability [6, 15]
98.8%: viability [6, 16]
85%: viability [1]

CC12COC3(C(=O)Nc4ccc(Cl)cn4)CC1CCC32C (centres undefined)
inactive: Her2 level [2] 112% | viability [3] 72% | viability [4] 82.9% | viability [5] 94.6% | differential viability (reversal) ([6]; H69AR cells + 2 uM doxorubicin) 9.46% | inhibition [7] 0% | inhibition [8] -10% | growth inhibition [9] -15.9% | growth inhibition [10] -9.37% | viability increase [11] -0.46% | viability [12] 85.3% | viability [13] 85.7% | inhibition [14] 0.735%
94.6%: viability [6, 16]
72%: viability [1]
85.1%: viability [6, 15]

Cn1cccc1Cc1nnc(SCC(=O)N2CCOCC2)n1-c1ccc(F)cc1
88.5%: viability [1]
99.7%: viability [6, 16]
inactive: Her2 level [2] 104% | viability [3] 88.5% | viability [4] 106% | viability [5] 99.7% | differential viability (reversal) ([6]; H69AR cells + 2 uM doxorubicin) 11.4% | inhibition [7] -6.93% | inhibition [8] 0.33% | growth inhibition [9] 5.02% | growth inhibition [10] 19.7% | viability increase [11] -1.33% | viability [12] 102% | viability [13] 94.3% | inhibition [14] -0.47%
88.3%: viability [6, 15]

Cc1ccccc1Cn1c(=O)c2c(nc3n2CCCN3Cc2ccccc2)n(C)c1=O
inactive: Her2 level [2] 89% | viability [3] 89% | viability [4] 65.5% | viability [5] 78.5% | inhibition [7] -3.2% | inhibition [8] -2.26%
89%: viability [1]

CSc1nc2ccc(Nc3nc(N4CCOCC4)nc(N4CCOCC4)n3)cc2s1
60.5%: viability [6, 15]
56.8%: viability [6, 16]
62.5%: viability [1]
active: viability [4] 18.5%
inactive: Her2 level [2] 106% | viability [3] 62.5% | viability [5] 56.8% | differential viability (reversal) ([6]; H69AR cells + 2 uM doxorubicin) -3.63% | inhibition [7] 3.08% | inhibition [8] -0.5% | growth inhibition [9] -4.93% | growth inhibition [10] -5.7% | viability increase [11] -5.72% | viability [12] 68% | viability [13] 66.5% | inhibition [14] 1.97%

CCOC(=O)C1CCCN(c2c(Nc3ccc(C)c(C)c3)c(=O)c2=O)C1 (centres undefined)
84%: viability [1]
inactive: Her2 level [2] 99% | viability [3] 84% | viability [4] 91.7% | viability [5] 87.6% | inhibition [7] 0% | inhibition [8] -4.43%

From PubChem BioAssay
